Results from PubChem BioAssay AID529 (NMMLSC, 2006).
Out of some 24,000 compounds screened, about 50 (0.2%) were called active. Another 9% or so got no clear call; they are omitted.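 How the source made its calls: active means inhibition above 50%; inconclusive means compound itself fluorescent, judged against control cell fluorescence; inactive means the rest.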 Only a selection was taken, and actives are over-represented in it overall.

Biological target: Integrin alpha-4 (Homo sapiens) (UniProt P13612)
Experiment: blockers of LDV-FITC ligand binding on VLA-4 – Jurkat cells, Mn2+ activated, primary screen (AID 529);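 further: 0% = Mn2+ stimulated cells lacking compound and 100% = ligand binding without Mn2+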
Settings: LDV-FITC binding with Mn2+, flow cytometry, stronger effect = higher value, 100% = Mn2+-driven binding gain fully reversed, screened at 10 µM (by protocol)

Chain of Integrin alpha-4 (Homo sapiens) (P13612 whole entry, looked up): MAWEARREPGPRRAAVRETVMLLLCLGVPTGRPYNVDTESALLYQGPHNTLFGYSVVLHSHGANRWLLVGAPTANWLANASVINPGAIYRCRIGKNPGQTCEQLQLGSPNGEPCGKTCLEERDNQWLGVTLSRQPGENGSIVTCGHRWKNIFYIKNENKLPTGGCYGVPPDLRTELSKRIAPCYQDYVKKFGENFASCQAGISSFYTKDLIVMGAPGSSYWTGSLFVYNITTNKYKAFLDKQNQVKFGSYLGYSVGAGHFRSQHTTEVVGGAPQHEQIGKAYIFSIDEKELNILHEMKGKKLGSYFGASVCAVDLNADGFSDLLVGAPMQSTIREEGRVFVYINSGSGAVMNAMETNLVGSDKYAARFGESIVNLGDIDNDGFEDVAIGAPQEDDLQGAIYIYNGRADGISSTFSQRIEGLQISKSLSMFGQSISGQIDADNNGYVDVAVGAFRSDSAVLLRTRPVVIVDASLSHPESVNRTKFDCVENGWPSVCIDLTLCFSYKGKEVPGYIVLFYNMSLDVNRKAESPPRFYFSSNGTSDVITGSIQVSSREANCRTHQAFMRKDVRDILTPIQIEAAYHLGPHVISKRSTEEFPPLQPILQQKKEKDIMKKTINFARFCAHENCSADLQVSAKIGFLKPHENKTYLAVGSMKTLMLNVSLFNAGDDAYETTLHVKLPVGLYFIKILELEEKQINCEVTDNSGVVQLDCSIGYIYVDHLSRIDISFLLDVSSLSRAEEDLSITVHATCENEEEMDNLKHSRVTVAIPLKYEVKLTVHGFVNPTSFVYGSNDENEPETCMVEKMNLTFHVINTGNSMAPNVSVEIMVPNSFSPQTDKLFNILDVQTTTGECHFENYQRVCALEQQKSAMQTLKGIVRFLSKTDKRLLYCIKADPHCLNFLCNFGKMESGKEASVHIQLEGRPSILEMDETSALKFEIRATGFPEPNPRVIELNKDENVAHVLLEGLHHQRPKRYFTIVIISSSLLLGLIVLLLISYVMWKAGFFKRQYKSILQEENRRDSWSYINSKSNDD

inhibition, inactive:
Cc1ccc(C2CC(=O)NC(SCC(=O)OCc3ccccc3)=C2C#N)o1 (stereo not drawn) -24%
CCOC(=O)c1oc2ccccc2c1NC(=O)c1cccs1 17%
CN1C(=O)c2ccccc2C(C(=O)NCCCN2CCCC2)C1c1c[nH]c2ccccc12 (stereo not drawn) 17%
Cc1cc(N2C(=O)c3ccc(C(=O)NCc4ccccc4)cc3C2=O)no1 3%
CSC1=NCCN1C(=O)c1ccc(S(=O)(=O)N2CCOCC2)cc1 1%
Cc1cc(=O)n2nc(N3CCCC3C(=O)NCCCN3CC(C)CC(C)C3)sc2n1 (stereo not drawn) -1%
COc1ccc(CCNC(=O)CSc2nnc(CNC(=O)c3cccs3)o2)cc1OC 13%
O=C(CCn1c(=O)oc2ccccc21)Nc1ccon1 -16%
O=C(CC(NS(=O)(=O)c1ccc(Cl)cc1)c1ccco1)NC1CCCC1 (stereo not drawn) 1%
CC(NC(=O)CN1CCN(Cc2ccc(Cl)cc2)C1=O)c1ccc2c(c1)OCCO2 (stereo not drawn) 4%
CCCCNC(=O)c1c[nH]c2ccc(S(=O)(=O)Nc3ccc(OCC)cc3)cc2c1=O -22.5%
O=C(CN1C(=O)CSc2ncccc21)N1CCOCC1 -1%
Cc1c(C(=O)Nc2ccccc2Cl)oc2ccc(S(=O)(=O)N3CCC4(CC3)OCCO4)cc12 -8%
CCOC(=O)c1nnn(CC(=O)Nc2cccc(F)c2)c1C(=O)OCC 13.7%
CCCOc1ccc(C2c3c(oc4cc(C)c(C)cc4c3=O)C(=O)N2CCCN2CCOCC2)cc1 (stereo not drawn) 1%
CCCCc1nccn1CCn1ccnc1CCCC -5%
Cc1nc(NC(=O)CCC(=O)O)sc1C(=O)N(C)C -12%
O=c1c2[nH]c3ccc(Cl)cc3c2ncn1Cc1ccccn1 -1%
CCn1c(SCC(=O)Nc2ccccc2F)nc2c(c1=O)SC(C)C2 (stereo not drawn) 3.3%
O=C1c2ccncc2C(=O)N1C1CCCCC1 3%
Cc1ccc(C)c(N2CCN(C(=O)CCc3nc4ccccc4[nH]3)CC2)c1 -5%
N#CCCn1cnc2ccccc21 -16.5%
Cc1cccc(NC(=O)CSc2nnc(NC(=O)CN3CCOCC3)s2)c1 -21%
CCOc1ccc(C(=O)N(Cc2ccc(N(C)C)cc2)C2CCS(=O)(=O)C2)cc1 (stereo not drawn) -24.5%
OCc1n[nH]c(CO)n1 2%
c1ccc(CCn2nnnc2CN2CCN(C3CCCC3)CC2)cc1 -4.5%
O=C(Cn1nc(Cc2cccnc2)c2ccccc2c1=O)NCC1CCCO1 (stereo not drawn) -1%
Cc1ccc(NC(=O)C2CCCN(S(=O)(=O)c3c(C)noc3C)C2)c(C)c1 (stereo not drawn) -21%
COC(=O)Cn1c(=NC(=O)CSCC(=O)Nc2cc(C)on2)sc2ccccc21 -10.5%
CCc1nnc(NC(=O)CCC(=O)O)s1 -11%
CCOc1c(OC)cc(C2C(C#N)=C(N)Oc3n[nH]c(-c4ccncc4)c32)cc1OC (stereo not drawn) -15%
O=C(c1ccccc1)c1cccn1CC(=O)N1CCN(c2ccc(F)cc2)CC1 49%
CCOc1ccc(N(CC(=O)OC)S(=O)(=O)c2c(C)noc2C)cc1 13%
OCCNCCCCOc1ccccc1F -13.5%
Cc1ccc(NC(=O)CSc2nnc(-c3cnccn3)n2Cc2ccco2)cc1C -19.5%
CCCC(=O)N1c2ccccc2NC2=C(C(=O)CCC2)C1c1ccc(F)cc1 (stereo not drawn) -5.3%
CCOC(=O)CN1CC23C=CC(O2)C(C(=O)Nc2ccc(F)cc2)C3C1=O (stereo not drawn) -44.5%
O=C(CSC1=Nc2ccccc2C2=NC(c3ccccc3)C(=O)N12)NCC1CCCO1 (stereo not drawn) 3%
Cc1cc(C)c2c(n1)nn1c(N3CCOCC3)cc(C)nc21 -14%
CCOc1cc2[nH]c(=S)n(CCCN3CCCC3=O)c(=O)c2cc1OCC -5%
CCCC(NC(=O)c1ccccc1)c1nc2ccccc2n1Cc1ccc(C(=O)OC)o1 (stereo not drawn) 1%
COc1ccccc1CNC(=O)Cn1cc2c(n1)CCCC2 -2%
COc1ccc(S(=O)(=O)NC(CC(=O)NCc2ccccc2OC)c2ccco2)cc1 (stereo not drawn) 3%
O=C(O)c1cccc2c1C(=O)N(C1CCCCC1)C2 -16%
Cc1nc2ncnn2c(C)c1CCC(=O)N1CCN(C(=O)c2ccco2)CC1 10%
CCN(CC)S(=O)(=O)c1ccc2[nH]cc(C(=O)NCCc3ccccc3)c(=O)c2c1 2%
CCOc1ccc(C2C(C(=O)O)c3ccccc3C(=O)N2CCN2CCOCC2)cc1 (stereo not drawn) -12.1%
CCCn1cc(SCC(N)=O)c2ccccc21 -4%
O=C(NCc1ccccn1)c1cnc2sccn2c1=O -2%
COc1ccc(C2C(C(=O)Nc3ccccc3OC)=C(C)Nc3nnnn32)c(OC)c1 (stereo not drawn) 3%
CCCCC(CC)C(=O)Nc1ccc(Cl)cn1 (stereo not drawn) -17.5%
CCOc1ccc(CCNC(=O)C2CCN(c3ccc(N4CCOCC4)nn3)CC2)cc1OCC -6%
Cc1cc(C)cc(N(CC(=O)NCC2CCCO2)S(=O)(=O)c2c(C)noc2C)c1 (stereo not drawn) -10%
COc1ccccc1-n1cnc2cc(C(=O)NCC3CCCO3)ccc21 (stereo not drawn) -11%
CCCOC(=O)c1[nH]c2c(c1C)C(=O)CC(c1cc(OC)c(OC)c(OC)c1)C2 (stereo not drawn) -2%
COc1cccc(N2C(=O)C3CCCN3C2c2ccc(F)cc2)c1 (stereo not drawn) -5%
CCn1ncc(C2=NOC(C(=O)N3CCN(c4ccccc4)CC3)C2)c1C (stereo not drawn) 7%
O=C(c1ccc2c(c1)N(Cc1ccc(F)cc1)C(=O)CS2)N1CCOCC1 -5%
C=CCN(CC=C)C(=O)CN1C(=O)c2ccccc2C1=O -1%
COCCn1c(=O)[nH]c2cc(C(=O)NCc3cccnc3)ccc2c1=O -22%
O=C(Nc1ccn(Cc2ccc(F)cc2)n1)c1ccncc1 4%
O=C(C1CCN(S(=O)(=O)c2cccs2)CC1)N1CCCCCC1 -3%
CN(C(=O)C1CCOC1)c1nnc(-c2cccnc2)s1 (stereo not drawn) -8%
CCOC(=O)N1CCN(C(=O)c2ccc3nc4cc(Cl)ccc4c(=O)n3c2)CC1 6.7%
Cc1cccc(CSc2nnc(Cn3c(=O)sc4ccccc43)n2C)c1 2%
O=C(NC(=O)c1ccc(Cl)c(Cl)c1)OC1CCS(=O)(=O)C1 (stereo not drawn) -4%
O=C(CSc1nc2ncccc2[nH]1)Nc1ccc2c(c1)OCCO2 -23%
COc1ccc(CNC(=O)C2CCN(S(=O)(=O)N3CCOCC3)CC2)cc1 3%
CCCCN=C(N)/C(C(=O)OCC)=C(\O)c1ccc(OC)cc1 9%
C=CCSc1nnc(Cn2c(=O)sc3ccccc32)n1C 5%
COc1cccc(NC(=O)Nc2nnc(N3CCCCC3C)s2)c1 (stereo not drawn) -4%
CCCS(=O)(=O)C(=C1Nc2ccccc2N1)S(=O)(=O)CCC 0%
CCOc1ccccc1NC(=O)c1cc(S(=O)(=O)N2CCC3(CC2)OCCO3)ccc1F 8%
COc1ccccc1N1CCN(Cc2nnnn2CCc2ccccc2)CC1 -8%
COC(=O)c1ccc2c(=O)n(CC3CCCO3)c(=S)[nH]c2c1 (stereo not drawn) -11%
O=C(CN1CCN(CC(=O)Nc2ccc3c(c2)OCO3)CC1)Nc1ccc(F)cc1 14%
Cc1cc(NC(=O)CSCc2nc(-c3cccc(Cl)c3)oc2C)no1 5%
CCOC(=O)Cn1c2c(c(-c3ccccc3OC)cc1=O)CCCC2 16%
CC(NC(=O)COc1ccccc1)C(=O)NC1=NCCS1 (stereo not drawn) -18.5%
Cn1c(=O)[nH]c(=O)c2c1nc(NCCCn1ccnc1)n2Cc1cccc(Br)c1 -22.5%
Cc1ccc(-c2nc(CS(=O)CC(=O)NC3CCCC3)c(C)o2)cc1 (stereo not drawn) -15%
COc1ccccc1CNC(=O)CCCn1c(=O)c2ccccc2n(CC(=O)NC2CCCC2)c1=O -2%
CCOc1ccc(OCC)c(NC(=O)CN(C)S(=O)(=O)c2cccc3nsnc23)c1 5%
COc1cc2[nH]c(=O)n(CCC(=O)NC3CCN(Cc4ccccc4)CC3)c(=O)c2cc1OC 11%
COc1ccc(N2C(=O)c3cccc4cccc(c34)C2=O)nn1 -1.5%
COc1cccc(OCC(=O)Nc2ccccc2C(N)=O)c1 -12%
Cc1ccccc1C(=O)NCCN=C1NS(=O)(=O)c2ccccc21 -4%
Cc1ccc(N2C(=O)c3oc4ccccc4c(=O)c3C2c2cccnc2)nc1 (stereo not drawn) -22%
CCOC(=O)C1(c2ccccc2)NC(c2ccc(N(C)C)cc2)C2C(=O)N(C)C(=O)C21 (stereo not drawn) -13%
N#CC1=C(N)Oc2cc(O)ccc2C1C1CCCCC1 (stereo not drawn) -8%
Cc1ccc(C)c(NC(=O)CSc2nnc(Cc3cccn3C)n2-c2ccc(F)cc2)c1 10%
COc1cccc(C(CC(=O)NCCN2CCOCC2)NS(=O)(=O)c2ccc(C)cc2)c1OC (stereo not drawn) -2%
Brc1cnc(N2CCCC2)nc1N1CCCCC1 -21%
O=C(NCc1ccco1)c1cccn2c(=O)c3cc(Br)ccc3nc12 -34%
CCOc1ccc(CNC(=O)C2CC(=O)N(C3CCCC3)C2)cc1OC (stereo not drawn) 28%
O=C(Nc1nc2ccc(S(=O)(=O)N3CCCC3)cc2s1)C1CCCO1 (stereo not drawn) -33.5%
COCCCNC(=O)c1ccc2c(c1)ncn2-c1ccccc1OC -35%
Cc1ccc(C(=O)N(CN2CCCC2=O)c2ccc(F)cc2)cc1 -10%
CCOc1ccc(Cn2nnc(C(=O)NCc3ccccc3)c2N)cc1 -1%
OCc1nc(CO)n(Cc2ccccc2)n1 -2.3%
NC(=O)C1(N2CCCCC2)CCN(C(=O)c2ccc(C#Cc3ccccc3)o2)CC1 3%
CCOc1ccc(NC(=O)N(CCC(C)C)C(C)c2ccco2)cc1 (stereo not drawn) -12%

inhibition, active:
Cc1cccn2c(=O)c3cc(C(=O)NCc4ccccn4)n(C)c3nc12 52%
